Measurements from ChEMBL document CHEMBL3433997, “St. Jude Leishmania screening dataset” (2016).

Target: Glucose transporter (Leishmania mexicana) (UniProt O61059)
Assay: ST_JUDE_LEISH: Cytotoxicity at 2uM final concentration against transgenic Leishmania Mexicana promastigotes LmGT2 that are glucose transport deficient and complemented with the L. Mexicana glucose transporter 2. Activity is measured by DNA content using SYBR green in vitro
Format: functional

Row | Compound | inhibition [%]
1 | CC(C)NCc1cccc(-c2ccc(NS(=O)(=O)c3cccc4cccnc34)cc2)c1 | -2.82
2 | Cc1cc(NC(=O)Nc2ccc3sccc3c2)c2ccccc2n1 | 0.53
3 | CCCCCCc1c(C)nc2cc(OC)ccc2c1O | 2.87
4 | O=C(NC1CCC(N2CCN(c3cccc(C(F)(F)F)c3)CC2)CC1)c1cc2ccccc2[nH]1 (stereo not given) | 5.57
5 | CCNc1cc(C(=O)N[C@@H](Cc2ccccc2)[C@H](O)CNC2CCC(C)(C)CC2)cc(N2CCCCS2(=O)=O)c1 | 1.22
6 | O=C(NCc1ccccc1)C1Cc2c([nH]c3ccc(Br)cc23)C2(CCN(Cc3ccccc3)CC2)N1 (stereo not given) | 1.63
7 | CCOc1ccc2nc(NC(=O)c3csnn3)sc2c1 | -1.06
8 | COc1c(C2CCN(CCN3CCC(NC(=O)c4ccc(-c5ccc(C(F)(F)F)cc5)cc4)CC3)CC2)ccc2c1CCCC2 | 0.67
9 | N#CC(NC(=O)C=Cc1ccccc1)c1ccccc1 (stereo not given) | -0.2
10 | N#Cc1ccc(N(CCOc2ccc(Cl)cc2)Cc2ccccc2C(F)(F)F)cc1C(F)(F)F | -1.54
11 | Nc1nc(N)c2c(ccc3c2ccn3CCCC(F)(F)F)n1 | 8.28
12 | COc1cc2c(cc1OC)C(C(=O)Nc1cc(OC)c(OC)c(OC)c1)C(c1ccc(SC)cc1)N(C)C2=O (stereo not given) | 2.73
13 | CCn1c(Sc2ccc([N+](=O)[O-])c(C#N)c2)nnc1-c1ccc(Cl)cc1 | 12.8
14 | c1cc(CN2CCC(CCN3CCCCC3)CC2)cc(-c2cccc(-c3nc4ccccc4[nH]3)c2)c1 | 3.39
15 | O=C(NNC(=O)c1ccc(CCN2CCC(c3nc(COCC(F)(F)F)c(-c4ccc(F)cc4)o3)CC2)cc1)Nc1ccc(Oc2ccccc2)cc1 | -0.09
16 | CN(C)CCCNC(=O)c1ccccc1Sc1ccccc1C#N | 1.54
17 | Cc1cc(C)c2ncc(C(=O)O)c(O)c2c1 | 3.9
18 | COc1ccc2nccc([C@@H](O)CN3CCC(NC(=O)/C=C/c4ccc5ccccc5n4)CC3)c2c1 | 7.42
19 | COc1cccc(C(=O)Nc2ccc(Oc3ccc(Cl)cc3)cc2)c1 | -1.01
20 | Cc1cccc2nc(-c3ccc(-c4cccc(CNCc5ccccc5)c4)cc3)[nH]c12 | 6.25

Row | Compound | inhibition [%]
21 | Cc1cc(CNCCCCCCNCc2cccc([N+](=O)[O-])c2)ccc1O | 9.64
22 | CCCCCCCCc1c(C)nc(C)c(Br)c1O | -0.12
23 | CC(=O)Nc1ccc(COc2ccc(Nc3ccnc4cc(-c5ccccn5)ccc34)cc2)cc1 | 1.17
24 | Fc1ccc2[nH]c(-c3ccc(-c4ccc(CN5CCC(CCN6CCCCC6)CC5)cc4)cc3)nc2c1 | 3.31
25 | CCOc1ccc(-c2nonc2NC(=O)c2ccco2)cc1OCC | 0.72
26 | Cc1cccc2nc(-c3cccc(-c4cccc(NC(=O)c5ccc(C(N)=O)cc5)c4)c3)[nH]c12 | 1.3
27 | Cc1cccc2nc(-c3cccc(-c4ccc(NC(=O)CCc5c[nH]cn5)cc4)c3)[nH]c12 | 8.27
28 | O=C(NC1CC1c1ccccc1)N(CCCn1ccnc1)Cc1csc(-c2ccc(CNCc3ccccc3)cc2)n1 (stereo not given) | 3.57
29 | COc1ccc(NS(=O)(=O)c2ccc(C(=O)Nc3ccc(C(F)(F)F)cc3)cc2)cc1N1CCN(CC2CC2)CC1 | -7.4
30 | N#Cc1cccc(NC(=O)Nc2cccc(OC3CCN(Cc4ccccc4)CC3)c2)c1 | -0.29
31 | Cc1ccc(/C=C2/SC(=Nc3ccccc3)NC2=O)c(C)c1 | 7.9
32 | O=C(Nc1ccc(-c2ccccc2)s1)N[C@H]1CCN(Cc2ccc(OCCCN3CCCCC3)cc2)C1 | 2.81
33 | FC(F)(F)c1cnc(Sc2nnc(-c3ccncc3)o2)c(Cl)c1 | 9.49
34 | COc1ccc(-c2c3c(=O)n(C)c(=O)n(C)c3c3nnc4ccccc4n23)cc1 | 1.3
35 | CC(=O)Nc1nc(C(=O)Nc2cccc(-c3cccc(-c4nc5cc(F)ccc5[nH]4)c3)c2)cs1 | 2.66
36 | CCCNC[C@@H](O)[C@H](Cc1ccccc1)NC(=O)c1cc(NCC)cc(N2CCCC2=O)c1 | 0.72
37 | CC(C)(C)c1ccc(CNC(=O)c2ccc(-c3nc4ccc(Cl)cc4[nH]3)cc2)cc1 | 1.63
38 | COc1ccc2nccc([C@@H](O)CN3CCC(NCc4cc5ccccc5o4)CC3)c2c1 | 5.59
39 | COc1ccc(-c2cccc(NC(=O)c3cccc(Cl)c3)c2)cc1CNC(C)C | 1.24
40 | CCCn1cc2c(ccc3nc(N)nc(N)c32)n1 | 0.23
